About 83,000 compounds went through this panel and 20% of them were active in at least one assay; those are over-represented in the sample as a whole.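 Percent growth is the endpoint: 0 to 100 indicates growth inhibition (40 means 60% inhibition), 0 means no net growth, and negative values indicate cell death.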 A number with no mark means an inactive call. Calls of active or inactive are those of the source.
The compounds below were run on UO-31 renal (assay: NCI-60 one-dose screen, 48 h (100 = growth as untreated, 0 = no growth, -100 = all killed)). Settings: 10 µM.
Description: Growth inhibition of the UO-31 human tumor cell line is measured as a screen for anti-cancer activity. Cells are grown in 96 well plates and exposed to the test compound for 48 hours. Compounds are tested at a single concentration, which is 10^-5 M for most compounds. The reported endpoint is percent growth (GI% or GIPRCNT), where numbers from 0 - 100% represent growth inhibition, and numbers from -100% - 0 represent cell death. For example, a value of 40 represents 60% growth inhibition. A value of 0 means no net growth occurred over the course of the experiment. A value of -40 indicates 40% of cells at the beginning of the experiment died by the end of the experiment. A value of -100 means all cells are dead at the end of the experiment.
NCI-60 Human Tumor Cell Lines Screen was performed using the standard one-dose NCI protocol, which is described in more detail at https://dtp.cancer.gov/discovery_development/nci-60/default.htm.
Compounds with GIPRCNT values below 10 were considered active. Activity score was based on GIPRCNT using the following formula: […]
Score is 0 for GIPRCNT values of 100 or above, 50 for GIPRCNT values of 0, and 100 for GIPRCNT values of -100.

SMILES	growth
COc1cc(C2CC(=O)Nc3c2c(C)nn3-c2nc3ccccc3[nH]2)cc(OC)c1O (stereo not given)	8.39% (active)
O=c1[nH]c(=O)n(C2C[C@@H](O)[C@@H](CO)O2)cc1F (stereo not given in full)	10.5%
O=C(CSc1nnc(-c2ccc(Cl)cc2)o1)c1ccccc1	98.1%
O=C(/C=C/c1nnc2n(Cc3ccccc3)c(=O)c3c4c(sc3n12)CCCC4)c1ccccc1	80%
FC(F)(F)c1ccc(-c2nc(-c3nc4cc(Cl)c(Cl)cc4[nH]3)c3ccccn23)cc1	58.5%
COc1cc(OC)cc(-c2ccc(-c3ccc(C(=N)N)cn3)o2)c1	-33.9% (active)
CCc1ccc(-c2nnc(COc3ccc(-c4nc5ccccc5[nH]4)cc3OC)o2)cc1	56.8%
CCOC(=O)c1cc2c(n1Cc1cccc(OC)c1)-c1oncc1CC2	-0.772% (active)
COc1cc2c3c(cccc3c1)C(=O)N(CCN1CCCC1)C2=O	-3.17% (active)
CC1(C)CCc2cc(-c3ccn(S(=O)(=O)c4ccc(Cl)cc4)n3)ccc2O1	75.6%
COc1ccc(-c2nnc(SC/C(=N\O)c3ccccc3)o2)cc1	97.1%
COc1cccc(C(=O)NNc2nc(N3CCN(C4CCCCC4)CC3)nc(N3CCN(C(c4ccccc4)c4ccccc4)CC3)n2)c1	32.9%
C=CCn1ccc(=O)nc1SC	89%
C#CCNCCCN1C(=O)c2ccc3c4c(ccc(c24)C1=O)C(=O)N(CCCNCC#C)C3=O	-62.1% (active)
CCCCCCCCCCCCCC[n+]1ccccc1	5.61% (active)
Cc1cc(Cl)ccc1Nc1nc(C(F)(F)F)ccc1C(=O)N/N=C/c1ccccc1Cl	7.23% (active)
N/C(=N\O)c1cn(C2OC(CO)C(O)C2O)c2ncnc(N)c12 (stereo not given)	10% (active)
CC1(C)Cc2c(cn(Cc3ccccc3)c2-c2ccccc2)-c2oncc21	89.7%
CCOC(=O)c1c(C)n(-c2ccc(Cl)cc2)c2ccc(OC(=O)/C=C/c3ccccc3)cc12	83.1%
COc1ccccc1S(=O)(=O)Nc1ccc2c(c1)CN(C)C(=O)N2	10.2%

SMILES	growth
COc1cc(C(c2c[nH]c3ccccc23)N2CCCC2)ccc1OCc1ccccc1 (stereo not given)	24.7%
COc1ccc(-c2nc3sc(-c4ccccc4)c(-c4ccccc4)n3c2/C=C/c2ccc(F)cc2)cc1	82.7%
CCCCCC(CCC)COC(=O)c1ccc(OC)cc1 (stereo not given)	85.8%
CCOC(=S)Sc1ccc([N+](=O)[O-])cc1[N+](=O)[O-]	78.1%
COc1ccc(C2=Cc3ccc(OC(C)=O)cc3OC2)cc1	49.1%
O=C(c1ccccc1)C(Sc1ccccc1)c1ccccc1 (stereo not given)	79.9%
CC(Oc1ccc(Cl)cc1)c1ccccc1 (stereo not given)	77.6%
COc1ccc(C2C=C(c3ccc(Cl)c(Cl)c3)N=C3SC(C)=CN32)cc1 (stereo not given)	77.5%
COc1ccc(CCc2nc3cc(-c4c(C)noc4C)ccc3n2CCN2CCOCC2)cc1	4.71% (active)
COc1ccc2oc(=O)cc(C(c3ccc[nH]3)c3ccc[nH]3)c2c1	16.9%
CCOC(=O)c1cc2c(n1Cc1cc(OC)cc(OC)c1)-c1oncc1CC2	19.4%
COc1ccc(C(C)=O)cc1N1C(=O)C2C(C1=O)C1(c3ccccc3)C(=O)C2(c2ccccc2)C(c2ccc(C)cc2)=C1c1ccc(C)cc1 (stereo not given)	-4.71% (active)
COc1cc(/C=C/C(=O)c2cc(-c3ccc(F)cc3)ccc2O)cc(OC)c1OC	53.1%
Nc1nsc(C(=O)c2ccc(O)cc2)n1	79.5%
CCSc1nc2c([nH]1)c(=O)n(C)c(=S)n2C	98.2%
COc1ccc(-c2nsc3c2NC(=O)CC3c2ccc(Cl)cc2)cc1 (stereo not given)	62.8%
C=CCN1C(=O)/C(=C\c2ccc3c(c2)CCC3)SC1=S	85.6%
N#CN1CC[C@H](C(=O)Nc2ncc(-c3ccccc3)s2)C1	7.47% (active)
COc1ccc(C(=O)n2nc(CC(=O)NCc3ccccc3)nc2N)cc1	82.9%
CC(=O)/C(=C\c1ccc(Cl)cc1)c1ccccc1	52.2%

— PubChem BioAssay (NCI)
